Source: PubChem
CYP2C9 act: human CYP2C9 activators, primary screen, biochemical, luminescence. recombinant CYP2C9, luciferin-H conversion; active compounds read high; factor 1 = untreated enzyme, 0 = blocked. activation factor at 5 µM. hit rate 1.4% among 96,000. Cytochrome P450 2C9 (Homo sapiens), P11712;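 active = activation factor of 2 or more for CYP2C9 at a 5 µM dose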
Target sequence (P11712 whole entry, looked up): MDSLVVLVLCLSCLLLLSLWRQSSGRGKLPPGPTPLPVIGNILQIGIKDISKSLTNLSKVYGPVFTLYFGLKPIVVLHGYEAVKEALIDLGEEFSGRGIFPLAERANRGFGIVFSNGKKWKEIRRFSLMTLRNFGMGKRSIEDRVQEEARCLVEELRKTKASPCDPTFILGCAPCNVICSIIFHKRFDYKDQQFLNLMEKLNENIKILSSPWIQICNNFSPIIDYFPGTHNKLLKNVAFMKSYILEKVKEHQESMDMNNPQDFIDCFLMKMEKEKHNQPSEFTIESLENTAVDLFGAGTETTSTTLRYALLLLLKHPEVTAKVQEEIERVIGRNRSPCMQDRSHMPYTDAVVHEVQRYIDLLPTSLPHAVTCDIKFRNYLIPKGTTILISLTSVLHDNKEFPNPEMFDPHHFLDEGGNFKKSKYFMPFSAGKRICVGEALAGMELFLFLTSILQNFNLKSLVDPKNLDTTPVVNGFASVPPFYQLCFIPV
CYP2C19 act: human CYP2C19 activators, primary screen, biochemical, luminescence; Cytochrome P450 2C19 (Homo sapiens), P33261; recombinant CYP2C19, luciferin-H EGE luminescence; active compounds read high; 0 = fully inhibited enzyme, 1 = untreated enzyme; activation factor at 5 µM; 96,000 tested, under 10 active;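 active = activation factor of at least 2 at 5 µM in the primary screen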
CYP2C9 inh: blockers of cytochrome P450 2C9 activity – biochemical, luminescence, ADME assay, primary screen; P11712; CYP2C9 Supersomes, luciferin-H conversion; inhibition, % at 5 µM; hit rate 20% among 96,000; AID 777, 2007;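 active = blocking of liver enzyme CYP2C9 beyond about 50% at 5 µM, limit read from the data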
CYP2C19 inh: blockers of cytochrome P450 2C19 activity – biochemical, luminescence, ADME assay, primary screen; CYP2C19 Supersomes, luciferin-H EGE luminescence, 30 min; AID 778, 2007; inhibition, % at 5 µM; hit rate 21% among 96,000; P33261;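 active = CYP2C19 inhibition above a set limit at 5 µM in the primary screen, cut at about 50% in these data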
PostGolgi ctrl: growth inhibition of yeast control strain, primary screen, counter-screen for post-Golgi transport modulator project. efflux-deficient yeast background strain, growth absorbance A615, 16 h. inhibition, % at 10 µM. hit rate 5% among 98,000
PostGolgi yeast: phenotypic screen on post-Golgi transport, primary screen; post-Golgi transport phenotypic cell assay; hit rate 0.9% among 98,000; inhibition, % at 10 µM;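 note: yeast cells grown in 1536-well plates; yeast grown about 18 h at 30C before absorbance read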
A number is an active result; 0 = inactive; - = no result given. These entries were drawn from the full list. Cut-off read from the data, not from the text of the source, unless noted: active = inhibition above about 30%; inactive = the rest.

SMILES	CYP2C9 act	CYP2C19 act	CYP2C9 inh	CYP2C19 inh	PostGolgi ctrl	PostGolgi yeast
O=C(/C=C/c1ccc(Cl)cc1Cl)n1cccn1	0	0	0	0	0	0
COC(=O)c1ccc2c(c1)N(Cc1nc(-c3cccc(C)c3)oc1C)C(=O)C1CCCN21 (stereo not given)	0	0	0	0	0	0
Cc1ccc(S(=O)(=O)Nc2cc(C(C)C)c(O)cc2C)cc1	0	0	0	84	0	0
Cc1cccc(CN2C(=O)N/C(=C/c3cc(C)n(-c4cc(C)ccn4)c3C)C2=O)c1	0	0	61	0	0	0
CC(=O)N(Cc1ccc2c(c1)OCO2)C1CC(=O)N(CCc2ccccc2)C1=O (stereo not given)	0	0	53	70	0	0
NS(=O)(=O)c1ccc(NC(=O)CN2CCN(Cc3ccccc3)CC2)cc1	0	0	0	0	0	0
Cc1cccc(C)c1NC(=O)C(NC=O)c1ccccc1 (stereo not given)	0	0	0	0	0	0
CC1CCN(c2cc(=O)n(C3CCCCC3)c(=O)[nH]2)CC1	0	0	0	0	0	0
CC(NC(=O)Cc1ccsc1)c1ccc(S(N)(=O)=O)cc1 (stereo not given)	0	0	0	0	0	0
COc1cc(OC)cc(-c2cc3nc4c(c(N5CCN(c6ncccn6)CC5)n3n2)CCCC4)c1	0	0	94	95	69	0
CCOC(=O)C1C(=O)CC(C)(O)C(C(=O)OCC)C1c1ccco1 (stereo not given)	0	0	0	0	0	0
Cc1ccc(-n2nnnc2SCCNS(=O)(=O)c2ccccc2)cc1C	2	0	0	75	0	0
Cc1ccc(CNc2ccc(N3CCOCC3)c(C(=O)O)c2)s1	0	0	0	0	0	0
O=c1c2cccc3c2c(nn1-c1ccccc1)-c1ccccc1-3	0	0	0	0	0	0
COc1ccccc1NC(=O)c1nn(-c2ccc(F)c(F)c2)ccc1=O	0	0	0	0	0	0
COc1ccc(CNC2CC(=O)N(C)C2=O)cc1 (stereo not given)	0	0	0	0	35.0	0
CC1CCCC(C)N1CC(O)COc1ccc(Cl)cc1 (stereo not given)	0	0	0	0	0	0
COc1ccc(/C=N/Nc2ccccc2)cc1Cn1nc(C)c([N+](=O)[O-])c1C	0	0	50	72	0	0
O=C(O)[C@H](CO)Nc1ncnc2sc3c(c12)CCC3	0	0	0	0	0	0
COC(=O)c1c(NC(=O)CSc2nnnn2-c2ccccc2)sc2c1CCC(C)C2 (stereo not given)	0	0	70.6	0	0	0
COc1cccc(-c2csc(N3CCN(C(=O)Nc4ccccc4OC)CC3)n2)c1	-	-	-	-	0	0
CCOC(=O)NC(Nc1nnc(SCC)s1)(C(F)(F)F)C(F)(F)F	0	0	0	0	0	0
Cc1ccc(C2(C)NC(=O)N(CC(=O)NC(=O)NC3CCCC3)C2=O)cc1 (stereo not given)	0	0	0	0	-	-
CCC(=O)c1ccc(OCC(O)CN2CCN(c3ccc(F)cc3)CC2)cc1 (stereo not given)	0	0	0	0	0	0
Cc1ccc2c(NC(=O)C3CC3)c(C)ccc2n1	0	0	0	0	0	0
SMILES	CYP2C9 act	CYP2C19 act	CYP2C9 inh	CYP2C19 inh	PostGolgi ctrl	PostGolgi yeast
CCOC(=O)N1CCN(C(=O)CN(c2ccc(OCC)cc2)S(C)(=O)=O)CC1	0	0	0	0	0	0
O=c1cc2c(nn1Cc1ccc(Cl)cc1)-c1ccccc1CC2	0	0	97	97	48	0
COc1ccc2cc(CN(CC3COCCO3)S(=O)(=O)c3ccccc3)c(=O)[nH]c2c1 (stereo not given)	0	0	85	0	0	0
O=C(NCC1CCCO1)c1onc(CSc2ccc(Cl)cc2)c1C(=O)O (stereo not given)	0	0	51	0	0	0
Cc1cccc(NC(=O)NNC(=O)c2cc(-c3ccccc3Cl)nc3ccccc23)c1	0	0	61.6	0	0	0
O=C(CSC1=NCCS1)N1CCCC1	0	0	0	0	0	0
O=C(Cc1c(O)c2ccccc2[nH]c1=O)N(Cc1ccccc1)Cc1ccccc1	0	0	0	0	0	36.2
CC(C)CNC(=O)c1ccccc1-c1ccccc1C(=O)O	0	0	0	0	0	0
O=C(c1ccc(CNS(=O)(=O)c2ccccc2)cc1)N1CCN(Cc2ccccc2)CC1	0	0	0	0	0	0
Cc1cccc(OCc2nnc3n2CCCCC3)c1	0	0	0	0	0	0
Cc1ccc(C)c(NC(=O)CSc2nnc(CCNC(=O)OC(C)(C)C)o2)c1	0	0	0	80	0	0
Cc1noc(/C=C/N(C)C)c1S(=O)(=O)N1CCCC(C(=O)NC2CCCCC2C)C1 (stereo not given)	0	0	0	0	0	0
O=C(N/N=C\c1ccccn1)C1COc2cc3ccccc3cc2O1 (stereo not given)	0	0	0	0	0	0
CC1(C)CC(=O)C2=C(C1)N(c1ccccc1)C(=O)CC2c1ccsc1 (stereo not given)	0	0	0	88	0	0
CC(C)(C)C(=O)Nc1ccc(N2CCCC2)cc1	0	0	0	0	0	0
CCOC(=O)CN1C(=O)COc2ccc(Cl)cc21	0	0	0	0	0	0
COc1ccccc1-c1nn2c(-c3ccccc3Cl)nnc2s1	0	0	0	0	-	-
COc1ccc(C(=O)Nc2cc(OC)ccc2OC)cc1	0	0	0	71	0	0
O=C(NNC(=O)c1cc(O)c(O)c(O)c1)NC1CCCCC1	0	0	0	0	0	0
CCSc1nnc(NC(=O)c2cccs2)s1	0	0	0	0	0	0
COc1ccc(CNC(=O)C2CCCN(S(=O)(=O)c3c(C)n[nH]c3C)C2)cc1 (stereo not given)	0	0	0	0	0	0
Cc1ccc(NCc2nnc(SCC(=O)Nc3cccc(O)c3)n2CC2CCCO2)c(C)c1 (stereo not given)	0	0	81	67	0	0
COc1ccc(CSc2nnc(CNS(C)(=O)=O)o2)cc1	0	0	0	0	0	0
COC(=O)c1cc2oc(C)cc2n1CC(=O)N(C)c1ccccc1	0	0	0	64	0	0
Cc1nc(-c2ccccc2)sc1C(=O)CSc1ccc(Br)cc1	0	0	85	0	0	0
COc1ccc(-c2ncc3ccccn23)cc1	0	0	0	62	0	0
CCOC(=O)N1CCC2(CC1)C(C#N)=C(N)OC1=C2C(=O)CC(C)(C)C1	0	0	54	0	0	0
Cc1cc(Cl)ccc1NC(=S)NCc1cccs1	0	0	63	97	0	0
CCCS(=O)(=O)N1CCN(S(=O)(=O)c2ccc(F)cc2)CC1	-	-	-	-	0	0
COc1ccccc1Nc1ncnc2ccc(C)cc12	0	0	0	0	0	0
